# Laboratory results from PubChem BioAssay (Tox21).
# A number with no mark means an inactive call. Results filed as inconclusive are left out. Where a call stands in place of a potency, no number is given. Active and inactive are the calls of the source. Unless noted, calls follow the shape of the dose curve; as a rule, active = well fitted curve in the direction sought with a large enough effect in the repeat runs; inconclusive = weak or mixed curves; inactive = no such curve, though single readings can be large; an effect the other way counts as inactive or inconclusive.
# Key:
# [1] = qHTS assay to test for compound auto fluorescence at 535 nm (green) in HEK293 cells (AID 720680)
# [2] = qHTS assay to test for compound auto fluorescence at 460 nm (blue) in HEK293 cell free culture (AID 720681)
# Procedure, shortened: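 Compounds were added to cell-free DMEM with 10% FBS and fluorescence read directly. The blue channel used 405 nm excitation and 460 nm emission, with triamterene as the reference fluorophore.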
# [3] = qHTS assay to test for compound auto fluorescence at 535 nm (green) in HEK293 cell free culture (AID 720682)
# Procedure, shortened: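 Fluorescein serves as the green reference fluorophore; each compound's intrinsic emission at 535 nm (excitation 485 nm) is reported as an equivalent amount of that dye, measured in serum-containing DMEM without cells.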
# [4] = qHTS assay to test for compound auto fluorescence at 590 nm (red) in HEK293 cell free culture (AID 720683)
# Procedure, shortened: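 Cell-free wells of DMEM with 10% FBS received compound, and intrinsic fluorescence was read at excitation/emission 540/590 nm. Values expressed as equivalence to Rose Bengal sodium.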
# [5] = qHTS assay to test for compound auto fluorescence at 590 nm (red) in HepG2 cell free culture (AID 720684)
# Procedure, shortened: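 Compound was pinned into wells holding MEM with 10% FBS and no cells, and red fluorescence was read at Ex/Em 540/590 nm. Signal is expressed as auto fluorescence equivalency relative to Rose Bengal sodium.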
# [6] = qHTS assay to test for compound auto fluorescence at 460 nm (blue) in HepG2 cell free culture (AID 720685)
# Procedure, shortened: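 Compound (23 nL) or DMSO pinned into cell-free MEM with 10% FBS; blue fluorescence read at 405/460 nm excitation/emission, expressed as auto-fluorescence equivalency to triamterene.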
# [7] = qHTS assay to test for compound auto fluorescence at 535 nm (green) in HepG2 cell free culture (AID 720686)
# [8] = qHTS assay to test for compound auto fluorescence at 460 nm (blue) in HepG2 cells (AID 720687)
# Procedure, shortened: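 HepG2 cells in MEM with 10% FBS, attached overnight at 37 C, were exposed to compound or DMSO for 1 hr at 37 C, 5% CO2. Blue fluorescence was read at 405/460 nm, with triamterene as reference fluorophore.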
# [9] = target: Glucocorticoid receptor (Homo sapiens) (UniProt P04150); test: qHTS assay to identify small molecule antagonists of the glucocorticoid receptor (GR) signaling pathway (AID 720692; active = well fitted inhibition curve with a large enough effect in the signal ratio in the repeat runs, not every such curve was filed as active; the % refers to the signal ratio)
# Procedure, shortened: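 Dexamethasone (5 nM final) stimulated a stably integrated GRE-beta-lactamase reporter in HeLa cells during 18 h co-incubation with compounds; signal was quantified as fluorescence intensity of B/G FRET substrate after 2 h.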
# [10] = qHTS assay to identify small molecule antagonists of the glucocorticoid receptor (GR) signaling pathway - cell viability counter screen (AID 720693); also: nearly all actives have a fitted effect of over 55% in size
# [11] = qHTS assay for identifying genotoxic compounds that show differential cytotoxicity against isogenic chicken DT40 cell lines with known DNA damage response pathways - wild type cell line (AID 743012); also: nearly all actives have a fitted effect of over 60% in size; also: potency is read from the fitted curve at half-maximal effect
# Procedure, shortened: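 Using parental DT40 (300 cells/well), compounds delivered in DMSO incubate 40 h at 37 C/5% CO2. CellTiter-Glo reagent then stands 30 min at room temperature, and luminescence gives cell viability.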
# [12] = qHTS assay for identifying genotoxic compounds that show differential cytotoxicity against isogenic chicken DT40 cell lines with known DNA damage response pathways - Rev3 mutant cell line (AID 743014); also: nearly all actives have a fitted effect of over 55% in size; also: potency is read from the fitted curve at half-maximal effect
# [13] = qHTS assay for identifying genotoxic compounds that show differential cytotoxicity against isogenic chicken DT40 cell lines with known DNA damage response pathways - Rad54/Ku70 mutant cell line (AID 743015); also: nearly all actives have a fitted effect of over 60% in size; also: potency is read from the fitted curve at half-maximal effect
# [14] = qHTS assay to identify small molecule antagonists of the androgen receptor (AR) signaling pathway - cell viability counter screen (AID 743033; also: nearly all actives have a fitted effect of over 45% in size)
# [15] = qHTS assay to identify small molecule antagonists of the androgen receptor (AR) signaling pathway using the MDA cell line - cell viability counter screen (AID 743041; also: nearly all actives have a fitted effect of over 45% in size)
# Procedure, shortened: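 MDA-kb2 AR-luc cells (MMTV-luciferase, AR/GR responsive) treated with compounds plus R1881 agonist for 16 h at 37C. CellTiter-Fluor added at 15.5 h; fluorescence read after 30 min in the same wells.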
# [16] = target: Androgen receptor (Homo sapiens) (UniProt P10275); test: qHTS assay to identify small molecule agonists of the androgen receptor (AR) signaling pathway using the MDA cell line (AID 743040; also: nearly all actives have a fitted effect of over 20% in size)
# Procedure, shortened: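 MDA-kb2 breast carcinoma cells carrying MMTV-luciferase (responsive to AR and GR), plated 5 h then treated 16 h with compounds at 37C, 0% CO2. Read-out was ONE-Glo luminescence after 30 min at room temperature.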
# [17] = target: Androgen receptor (Homo sapiens) (UniProt P10275); test: qHTS assay to identify small molecule antagonists of the androgen receptor (AR) signaling pathway using the MDA cell line (AID 743042; also: nearly all actives have a fitted effect of over 55% in size)
# Procedure, shortened: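 MDA-kb2 breast carcinoma cells carrying MMTV-luciferase (AR/GR responsive) were co-treated with compounds and the agonist R1881 for 16 h at 37C. Inhibition read as ONE-Glo luminescence; CellTiter-Fluor fluorescence measured in parallel for cytotoxicity.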
# [18] = target: Androgen receptor (Homo sapiens) (UniProt P10275); test: qHTS assay to identify small molecule antagonists of the androgen receptor (AR) signaling pathway (AID 743035; active = well fitted inhibition curve with a large enough effect in the signal ratio in the repeat runs, not every such curve was filed as active; the % refers to the signal ratio)
# Procedure, shortened: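 Using qHTS, AR-UAS-bla GripTite HEK293 cells received compound, then R1881, and were cultured 16 h at 37C/5% CO2 before a 2 h room-temperature LiveBLAzer B/G FRET substrate step and fluorescence measurement.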
# [19] = target: Androgen receptor (Homo sapiens) (UniProt P10275); test: qHTS assay to identify small molecule agonists of the androgen receptor (AR) signaling pathway (AID 743036; active = well fitted activation curve with a large enough effect in the signal ratio in the repeat runs, with a control signal flat, not every such curve was filed as active; the % refers to the signal ratio)
# Procedure, shortened: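 Fluorescence from a beta-lactamase FRET substrate served as read-out in AR-UAS-bla GripTite HEK293 cells. Cells were treated with DMSO-dissolved compounds for 16 h at 37C, then with LiveBLAzer B/G substrate for 2 h at room temperature.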
# [20] = target: Glucocorticoid receptor (Homo sapiens) (UniProt P04150); test: qHTS assay to identify small molecule agonists of the glucocorticoid receptor (GR) signaling pathway (AID 720691; active = well fitted activation curve with a large enough effect in the signal ratio in the repeat runs, not every such curve was filed as active; the % refers to the signal ratio)
# Procedure, shortened: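 Reporter read-out: fluorescence intensity following 2 h room-temperature LiveBLAzer B/G FRET substrate loading. Prior step: GR-bla HeLa cells held 4 h, then treated 18 h at 37 C.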
# Sequence of Androgen receptor (Homo sapiens) (P10275 whole entry, looked up): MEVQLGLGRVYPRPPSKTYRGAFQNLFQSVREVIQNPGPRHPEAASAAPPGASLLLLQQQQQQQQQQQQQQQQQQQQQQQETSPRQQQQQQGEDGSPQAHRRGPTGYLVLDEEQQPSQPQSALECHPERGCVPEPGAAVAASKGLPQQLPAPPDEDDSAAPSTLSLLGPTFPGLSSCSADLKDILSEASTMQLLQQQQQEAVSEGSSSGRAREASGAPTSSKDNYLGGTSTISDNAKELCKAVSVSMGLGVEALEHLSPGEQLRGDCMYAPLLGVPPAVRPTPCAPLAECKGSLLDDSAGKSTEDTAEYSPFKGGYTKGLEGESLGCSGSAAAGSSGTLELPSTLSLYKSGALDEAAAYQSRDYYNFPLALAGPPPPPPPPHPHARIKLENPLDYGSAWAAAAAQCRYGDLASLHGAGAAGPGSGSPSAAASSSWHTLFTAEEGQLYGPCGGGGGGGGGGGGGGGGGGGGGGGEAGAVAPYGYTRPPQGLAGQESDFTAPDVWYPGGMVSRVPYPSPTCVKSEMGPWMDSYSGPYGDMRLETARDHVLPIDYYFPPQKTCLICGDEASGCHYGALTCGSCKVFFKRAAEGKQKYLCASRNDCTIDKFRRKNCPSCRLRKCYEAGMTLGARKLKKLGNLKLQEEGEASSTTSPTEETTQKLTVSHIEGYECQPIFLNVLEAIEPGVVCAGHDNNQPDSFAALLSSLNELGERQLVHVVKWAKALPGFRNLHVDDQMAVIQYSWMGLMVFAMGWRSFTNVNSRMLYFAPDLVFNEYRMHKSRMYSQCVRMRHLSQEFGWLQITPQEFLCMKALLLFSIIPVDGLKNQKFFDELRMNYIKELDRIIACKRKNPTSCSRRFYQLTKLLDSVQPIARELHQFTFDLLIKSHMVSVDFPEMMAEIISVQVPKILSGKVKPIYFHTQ
# Sequence of Glucocorticoid receptor (Homo sapiens) (P04150 whole entry, looked up): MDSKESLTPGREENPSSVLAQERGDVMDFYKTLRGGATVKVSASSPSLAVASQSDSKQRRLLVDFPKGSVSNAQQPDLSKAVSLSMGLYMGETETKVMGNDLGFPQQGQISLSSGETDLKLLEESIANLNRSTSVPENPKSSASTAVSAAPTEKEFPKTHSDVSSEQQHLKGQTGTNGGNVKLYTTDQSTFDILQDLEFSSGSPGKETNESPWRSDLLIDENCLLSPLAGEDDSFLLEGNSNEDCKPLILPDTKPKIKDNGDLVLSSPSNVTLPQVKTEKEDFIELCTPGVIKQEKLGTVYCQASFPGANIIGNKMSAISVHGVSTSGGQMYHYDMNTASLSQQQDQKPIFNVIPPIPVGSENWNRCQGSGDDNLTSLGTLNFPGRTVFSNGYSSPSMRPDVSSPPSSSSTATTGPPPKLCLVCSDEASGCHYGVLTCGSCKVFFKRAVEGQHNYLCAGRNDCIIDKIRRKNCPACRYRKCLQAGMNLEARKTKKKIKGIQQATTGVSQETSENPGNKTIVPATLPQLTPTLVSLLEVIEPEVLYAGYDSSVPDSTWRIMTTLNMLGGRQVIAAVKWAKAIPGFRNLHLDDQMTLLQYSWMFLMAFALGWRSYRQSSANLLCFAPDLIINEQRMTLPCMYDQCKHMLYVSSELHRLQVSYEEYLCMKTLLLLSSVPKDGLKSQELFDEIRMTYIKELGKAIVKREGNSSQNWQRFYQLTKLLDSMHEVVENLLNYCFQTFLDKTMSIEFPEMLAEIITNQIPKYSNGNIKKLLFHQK
SMILES,outcome [1],outcome [2],outcome [3],outcome [4],outcome [5],outcome [6],outcome [7],outcome [8],outcome [9],outcome [10],Potency [11],Potency [12],Potency [13],outcome [14],outcome [15],outcome [16],outcome [17],outcome [18],outcome [19],Potency [20]
O=S(=O)(O)c1ccc(Cl)cc1,inactive,inactive,inactive,inactive,inactive,inactive,inactive,inactive,inactive,inactive,inactive,inactive,inactive,inactive,inactive,,,,,
Nc1nc(Cl)cc(Cl)n1,inactive,inactive,inactive,inactive,inactive,inactive,inactive,inactive,inactive,inactive,,,,inactive,inactive,,,,,
O=C(O)CCCCCCCCCC(=O)O,inactive,inactive,inactive,inactive,inactive,inactive,inactive,inactive,inactive,inactive,30.6 µM (active),,27.3 µM (active),inactive,inactive,inactive,inactive,,,
CC(=O)SCC(CC(=O)c1ccc(C)cc1)C(=O)O (stereo unspecified),inactive,inactive,inactive,inactive,inactive,inactive,inactive,inactive,inactive,inactive,inactive,inactive,inactive,inactive,inactive,,,,,
CCCCCCCCCCCBr,inactive,inactive,inactive,inactive,inactive,inactive,inactive,inactive,inactive,inactive,inactive,,inactive,inactive,inactive,,,,,
Nc1cc(S(=O)(=O)O)ccc1O,inactive,inactive,inactive,inactive,inactive,inactive,inactive,inactive,inactive,inactive,inactive,inactive,inactive,inactive,inactive,inactive,inactive,inactive,inactive,
CC[N+](C)(CC)CC,inactive,inactive,inactive,inactive,inactive,inactive,inactive,inactive,inactive,inactive,inactive,inactive,inactive,,inactive,,,,,
CCOC(=O)[C@H](CCc1ccccc1)N[C@H]1CS[C@H](c2cccs2)CN(CC(=O)O)C1=O,inactive,inactive,inactive,inactive,inactive,inactive,inactive,inactive,inactive,,inactive,,inactive,,inactive,inactive,inactive,inactive,inactive,
c1coc(Cn2cccc2)c1,inactive,inactive,inactive,inactive,inactive,inactive,inactive,inactive,inactive,inactive,inactive,,inactive,inactive,inactive,,,,,
CCOC(=O)CC,inactive,inactive,inactive,inactive,inactive,inactive,inactive,inactive,,inactive,inactive,inactive,inactive,inactive,inactive,,,,,
CCO[Si](CC(C)C)(OCC)OCC,inactive,inactive,inactive,inactive,inactive,inactive,inactive,inactive,,,inactive,24.3 µM (active),inactive,,inactive,,,,,inactive
Cc1cc(C)c(N)c(Cl)c1,inactive,inactive,inactive,inactive,inactive,inactive,inactive,inactive,inactive,,,inactive,inactive,inactive,inactive,,,,,
O=C(O)P(=O)(O)O,inactive,inactive,inactive,inactive,inactive,inactive,inactive,inactive,,inactive,inactive,,inactive,inactive,inactive,,,,,
CCN1CCN(C(=O)N[C@@H](C(=O)N[C@@H]2C(=O)N3[C@@H]2SC(C)(C)[C@H]3C(=O)O)c2ccccc2)C(=O)C1=O,inactive,inactive,inactive,inactive,inactive,inactive,inactive,inactive,,inactive,inactive,,inactive,inactive,inactive,,,,,
